Here are results for 34 molecules from PubChem BioAssay (NCATS).

“And” between values parts separate entries of the source, which are not always exact repeats. Equal entries are not always repeated. Inconclusive results are not listed. Where a call stands in place of a potency, no number is given. The source made the active and inactive calls. Calls follow the shape of the dose curve; as a rule, active = well fitted inhibition curve with a large enough effect; inconclusive = small, poorly fitted or top-dose-only effect; inactive = no such curve, though single readings can be large or run the other way.

One experiment has as its target Furin (Homo sapiens) (UniProt P09958). In words: Furin counterscreen qHTS for Zika virus inhibitors (AID 1347149). Also: nearly all actives have a fitted effect of over 70% in size. As to conditions: furin enzymatic counterscreen, fluorogenic substrate; series mostly up to 57.5 µM. The method in brief:
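Counterscreen measures cleavage of 2 microM BOC-RVRR-AMC, below its ~15 microM Km, by 5 nM full-length human furin at pH 7.0 after a 15-min compound preincubation. Inhibition derives from the 15-min fluorescence increase at 37C.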
(A counterscreen serves to expose hits that act by an unwanted route or on another target.)

Experiment [1] concerns the target N-terminal Xaa-Pro-Lys N-methyltransferase 1 (Homo sapiens) (UniProt Q9BV86). In words: qHTS Assay for Inhibitors of N-terminal methyltransferase 1 (NTMT1): LOPAC validation of the NTMT1 SAHH-coupled ThioGlo3 Assay (AID 1347143).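 Also: SAH from peptide methylation measured as thiol fluorescence via SAHH coupling and ThioGlo3; nearly all actives have a fitted effect of over 70% in size.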 Particulars: recombinant NTMT1, SAHH-coupled ThioGlo3 fluorescence; series mostly up to 114 µM. Put shortly:
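NTMT1 125nM + cpds (various conc.), 1 min RT; add SAM 100uM/SAHH 10uM/ThioGlo3 15uM (addition mix). SAHH-coupled thiol detection, Ex340/Em450, t0 and 30 min RT; signal normalized to background. LOPAC 1280-cpd pilot.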

The test system of experiment [2] is Zika virus NS2B-NS3 protease (unlinked). As to the kind of experiment: Optimization of GU AMC qHTS for Zika virus inhibitors: Unlinked NS2B-NS3 protease assay (AID 1347151). Also: nearly all actives have a fitted effect of over 80% in size. Particulars: recombinant ZIKV NS2B-NS3 protease, fluorogenic AMC substrate; series mostly up to 52.5 µM. The method in brief: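 Fluorescence gain (340/450 nm) over 15 min at room temperature, ~20% conversion, gave percent inhibition fitted to a 4-parameter Hill equation; enzyme was unlinked NS2B-NS3 (25 nM final), pH 8.0 Tris buffer.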
Potency is read from the fitted curve at half-maximal effect.

Furin (Homo sapiens), sequence (P09958 whole entry, looked up): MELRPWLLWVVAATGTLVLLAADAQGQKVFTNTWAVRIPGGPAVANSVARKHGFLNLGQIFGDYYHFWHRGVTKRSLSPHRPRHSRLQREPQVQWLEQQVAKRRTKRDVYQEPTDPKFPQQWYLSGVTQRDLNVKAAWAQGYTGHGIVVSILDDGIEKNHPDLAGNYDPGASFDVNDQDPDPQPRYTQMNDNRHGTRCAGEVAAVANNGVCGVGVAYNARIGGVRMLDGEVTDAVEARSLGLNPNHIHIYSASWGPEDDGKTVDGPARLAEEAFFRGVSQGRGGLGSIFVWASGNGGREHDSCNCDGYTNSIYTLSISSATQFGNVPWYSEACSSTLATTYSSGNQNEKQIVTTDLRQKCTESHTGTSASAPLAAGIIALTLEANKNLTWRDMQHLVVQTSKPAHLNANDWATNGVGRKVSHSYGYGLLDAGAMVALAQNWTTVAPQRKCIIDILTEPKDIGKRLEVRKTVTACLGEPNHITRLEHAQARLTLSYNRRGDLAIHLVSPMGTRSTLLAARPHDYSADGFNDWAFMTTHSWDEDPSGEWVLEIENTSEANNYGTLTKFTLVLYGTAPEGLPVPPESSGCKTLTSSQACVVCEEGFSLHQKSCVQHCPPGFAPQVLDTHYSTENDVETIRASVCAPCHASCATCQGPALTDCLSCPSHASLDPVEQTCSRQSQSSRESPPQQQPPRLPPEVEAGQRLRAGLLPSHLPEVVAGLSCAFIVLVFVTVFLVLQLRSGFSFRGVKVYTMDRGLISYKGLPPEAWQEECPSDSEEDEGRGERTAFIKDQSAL
N-terminal Xaa-Pro-Lys N-methyltransferase 1 (Homo sapiens), sequence (Q9BV86 whole entry, looked up): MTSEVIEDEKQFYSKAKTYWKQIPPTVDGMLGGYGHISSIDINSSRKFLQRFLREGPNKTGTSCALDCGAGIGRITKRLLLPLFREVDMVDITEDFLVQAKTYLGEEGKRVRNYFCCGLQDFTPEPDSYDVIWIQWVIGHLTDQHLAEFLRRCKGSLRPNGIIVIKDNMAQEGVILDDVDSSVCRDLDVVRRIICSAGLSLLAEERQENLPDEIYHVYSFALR

For `NC1[C@H]2CN(c3nc4c(cc3F)c(=O)c(C(=O)O)cn4-c3ccc(F)cc3F)C[C@@H]12` (stereo partly specified), the Potency with Furin (Homo sapiens) is 24.1 µM (active).
With `CN(C)CCOC(C)(c1ccccc1)c1ccccn1` (stereo unspecified), the Potency result in experiment [1] and in experiment [2] was “inactive” in each case.
Turning to `CC(=O)c1ccc2c(c1)N(CCCN(C)C)c1ccccc1S2`, the Potency result in experiment [2] is “inactive”.
Turning to `CC(CN1c2ccccc2Sc2ccccc21)N(C)C` (stereo unspecified), in experiment [1], the Potency is 50.1 µM (active). Also, the Potency result in experiment [2] was “inactive”.
In the case of `CN1CCN(C2Cc3ccccc3Sc3ccc(Cl)cc32)CC1` (stereo unspecified), in experiment [2], the Potency result was “inactive”.
Consider `NC(N)=NCCC[C@H](N)C(=O)O`, for which the Potency entry in experiment [1] and in experiment [2] was “inactive” throughout.
As to `CN(C)CCCN1c2ccccc2Sc2ccc(Cl)cc21`, the Potency result in experiment [2] was “inactive”.
On the same count and under the same terms, next, `C#CCN(C)Cc1ccccc1`: “inactive”; `CCN(CC)CCNC(=O)c1c(C)[nH]c(/C=C2\C(=O)Nc3ccc(F)cc32)c1C`: “inactive”.
With `CN(C)CCC=C1c2ccccc2CCc2ccccc21`, the Potency result in experiment [1] and in experiment [2] was “inactive” in each case.
Regarding `CCCCN(CCCC)CC(O)c1cc(Cl)cc2c1-c1ccc(Cl)cc1/C2=C/c1ccc(Cl)cc1` (stereo unspecified), the Potency entry in experiment [1] and in experiment [2] was “inactive” each time.
With `CC1=C(/C=C/C(C)=C/C=C/C(C)=C/C(=O)O)C(C)(C)CCC1`, the Potency result in experiment [2] was “inactive”.
With `CN1CCC[C@@H]1Cc1c[nH]c2ccc(CCS(=O)(=O)c3ccccc3)cc12`, the Potency result in experiment [2] is “inactive”.
Turning to `CNCCC(Oc1ccc(C(F)(F)F)cc1)c1ccccc1` (stereo unspecified), the Potency result in experiment [1] and in experiment [2] was “inactive” throughout.
As to `Nc1ncnc2c1ncn2[C@@H]1O[C@H](CO)[C@@H](O)[C@H]1O`, the Potency result in experiment [2] was “inactive”.
Consider `CN(C)CCCN1c2ccccc2CCc2ccccc21`, for which, in experiment [2], the Potency result was “inactive”.
With `CC(C)(C)c1onc(OCP(=O)(O)O)c1CC(N)C(=O)O` (stereo unspecified), the Potency entry in experiment [1] and in experiment [2] was “inactive” throughout.
As for `CC[C@H]1CN2CCc3cc(OC)c(OC)cc3[C@@H]2C[C@@H]1C[C@H]1NCCc2cc(OC)c(OC)cc21`, the Potency result in experiment [1] and in experiment [2] was “inactive” in each case.
In the case of `N[C@H](C(=O)O)c1ccc(O)cc1`, the Potency entry (with Furin (Homo sapiens); in experiment [2]) was “inactive” in each case.
For the molecule `CSc1ccc2c(c1)C(N1CCN(C)CC1)Cc1ccccc1S2` (stereo unspecified), in experiment [2], the Potency result is “inactive”.
Take `O=C1NC(=O)[C@@]2(CCOc3ccc(F)cc32)N1`: the Potency result in experiment [1] and in experiment [2] was “inactive” in each case.
Regarding `CNCCCC1c2ccccc2C=Cc2ccccc21`, the results for the Potency in experiment [1] and in experiment [2] were 56.2 µM (active) and 26.7 µM (active), respectively.
On to `OCCN1CCN(CCCN2c3ccccc3Sc3ccc(Cl)cc32)CC1`, for which the Potency result in experiment [2] is “inactive”.
As to `CC(C)NC[C@H](O)c1ccc(O)c(O)c1`, the Potency entry in experiment [2] was “inactive”.
Take `CC(=O)OCC(=O)[C@@]1(O)CC[C@H]2[C@@H]3CCC4=CC(=O)CC[C@]4(C)[C@H]3C(=O)C[C@@]21C`: the Potency result in experiment [1] and in experiment [2] was “inactive” in each case.
As to `C[C@]12C[C@H](O)[C@H]3[C@@H](CCC4=CC(=O)CC[C@@]43C)[C@@H]1CC[C@@H]2C(=O)CO`, the Potency entry in experiment [2] was “inactive”.
Turning to `CCN(CC)CCOC(=O)C1(C2CCCCC2)CCCCC1`, the Potency result in experiment [1] and in experiment [2] was “inactive” throughout.
In the case of `Cc1cc(C(C#N)c2ccc(Cl)cc2)c(Cl)cc1NC(=O)c1cc(I)cc(I)c1O` (stereo unspecified), the Potency with Furin (Homo sapiens) was 7.64 µM (active) and 13.9 µM (active).
Regarding `Cc1c(O)cccc1C(=O)N[C@@H](CSc1ccccc1)[C@H](O)CN1C[C@H]2CCCC[C@H]2C[C@H]1C(=O)NC(C)(C)C`, the Potency entry in experiment [1] and in experiment [2] was “inactive” each time.
In the case of `CCCCc1ncc(/C=C(\Cc2cccs2)C(=O)O)n1Cc1ccc(C(=O)O)cc1`, the Potency entry in experiment [1] and in experiment [2] was “inactive” in each case.
As for `COc1ccc(Cl)cc1C(=O)NCCc1ccc(S(=O)(=O)NC(=O)NC2CCCCC2)cc1`, the Potency result in experiment [1] and in experiment [2] was “inactive” each time.
`CC1=C(CC(=O)O)c2cc(F)ccc2/C1=C\c1ccc(S(C)=O)cc1` (stereo unspecified): the Potency result in experiment [2] is “inactive”.
With `CNC(=O)Oc1ccc2c(c1)[C@]1(C)CCN(C)[C@@H]1N2C`, the Potency entry in experiment [2] was “inactive”.
In the case of `C[C@H](NC(CCc1ccccc1)C(=O)O)C(=O)N1CCC[C@H]1C(=O)O` (stereo partly specified), the Potency result in experiment [1] and in experiment [2] was “inactive” throughout.
